Laboratory results: PubChem BioAssay (NCI)
Compounds without any hit were thinned out: in the full panel of roughly 83,000, 20% have a hit.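 In brief: 96-well plates, 48 h treatment, single concentration, percent growth endpoint.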 Unmarked numbers belong to inactive results. The source made the active and inactive calls. The calls were made as follows: active = growth percent below 10; inactive = the rest.

Legend:
Assay in all cases: NCI-60 one-dose screen, 48 h (100 = growth as untreated, 0 = no growth, -100 = all killed)
Settings in all cases: 10 µM unless noted
SK-MEL-2 melanoma = test system: SK-MEL-2 melanoma
EKVX NSCLC = test system: EKVX NSCLC
SN12C renal = test system: SN12C renal
TK-10 renal = test system: TK-10 renal
ACHN renal = test system: ACHN renal
CAKI-1 renal = test system: CAKI-1 renal
A498 renal = test system: A498 renal
CCRF-CEM leukemia = test system: CCRF-CEM leukemia
MOLT-4 leukemia = test system: MOLT-4 leukemia
UO-31 renal = test system: UO-31 renal

Row | SMILES | growth (SK-MEL-2 melanoma) | growth (EKVX NSCLC) | growth (SN12C renal) | growth (TK-10 renal) | growth (ACHN renal) | growth (CAKI-1 renal) | growth (A498 renal) | growth (CCRF-CEM leukemia) | growth (MOLT-4 leukemia) | growth (UO-31 renal)
1 | CC1(C)N=C(N)N=C(N)N1c1ccc(Cl)c(Cl)c1 | 64.6% | 52.5% | 27.1% | 48.5% | 28.4% | 60.8% | 99.1% | 32% | 34.6% | –
2 | C=C(C)[C@@H]1CC[C@]2(CO)CC[C@]3(C)[C@H](CC[C@@H]4[C@@]5(C)C=C(C#N)C(=O)C(C)(C)[C@@H]5CC[C@]43C)[C@@H]12 | 30.1% | 15.4% | 8.07% (active) | 36.2% | 12% | 22.8% | – | 2.24% (active) | – | –
3 | Fc1ccc(Nc2nc3nonc3nc2Nc2ccc(F)cc2)cc1 | -26.2% (active) | – | 12% | -4.95% (active) | -15.9% (active) | -8.48% (active) | -41.1% (active) | 17.1% | -8.01% (active) | -6.75% (active)
4 | CCOC(=O)c1sc2ccc(NCc3nc[nH]c3C)cc2c1NC(=O)c1cc(OC)c(OC)c(OC)c1 | 84.1% | – | 87.5% | 150% | 65.1% | 96% | 101% | 52.2% | – | 70.4%
5 | COc1ccc(-c2nc3ccccn3c2/C=C/C(=O)c2cc(OC)c(OC)c(OC)c2)cc1 | 52.6% | 90.4% | 54.8% | 73.6% | 43.1% | 59.1% | 55% | 41.7% | 61.6% | –
6 | Cc1nc(C)c(-c2nn3c(-c4cccc(F)c4)nnc3s2)s1 | 102% | – | 97.6% | 77.6% | 117% | 103% | 67.5% | 90.4% | 87% | 83.9%
7 | CCCCn1c(=O)[nH]c(N)c(C(c2ccc(F)cc2)c2c(N)[nH]c(=O)n(CCCC)c2=O)c1=O | 58.6% | 69.3% | – | 68.3% | 92.7% | 100% | 90.1% | 58% | 29.8% | 103%
8 | CCOC(=O)C1C(=O)C=C(c2cnccn2)CC1c1ccc(OC)c(OC)c1 (centres undefined) | 86.4% | 101% | 100% | 87.8% | – | – | 119% | 82.2% | 73.2% | –
9 | CCn1c(Sc2nnc(NC(C)=O)s2)nc2c1c(=O)n(C)c(=O)n2C | 103% | 88.3% | 94% | 103% | 95.5% | 93.7% | – | 112% | 113% | –
10 | COc1ccc(Nc2ncc(Br)c(NCCCNC(=O)C3CCC3)n2)cc1 | 42.1% | 37.2% | 27.8% | 5.53% (active) | 19.5% | 0.899% (active) | 26.1% | 17.2% | 12.1% | –
11 | C(=C\c1nc2ccccc2[nH]1)/c1nc2ccccc2[nH]1 | 107% | – | 100% | 143% | 93.3% | 96.6% | 83.7% | 93.5% | 80.4% | 81.8%
12 | CCNCCNc1cc(-c2ccc(C#N)cc2)c(C#N)c2nc3ccccc3n12 | – | 76% | 59.3% | 82.3% | 3.09% (active) | 57.4% | 60.7% | 27.5% | 51.2% | -21.3% (active)
13 | CCNCCNc1cc(-c2ccc(F)cc2)c(C#N)c2nc3ccccc3n12 | – | 78.4% | 70.9% | 87.5% | 9.08% (active) | 71.2% | -9.7% (active) | 27.1% | 61.4% | 39.9%
14 | Fc1ccc(Nc2ccc3cc(OCCCN4CCOCC4)ccc3n2)cc1F | – | 61.2% | 68.4% | 66.6% | 67.2% | 70.7% | 36.8% | 75.4% | 61.9% | 19.5%
15 | C=C(C=O)[C@@H]1CC=C(C=O)CC1 | – | 2.06% (active) | -14.1% (active) | -42.2% (active) | -54.9% (active) | -31.7% (active) | 81.7% | -52.7% (active) | -40.8% (active) | -41.7% (active)
16 | N[C@H]1CCC[C@@H]1NCCCCN1C(=O)c2cccc3cccc(c23)C1=O | – | 84.6% | 63.9% | 65.8% | 44.9% | 84.4% | 40.5% | 84.5% | 20.2% | 60.3%
17 | CCc1c(C(=O)N[C@@H]2c3cc(Cl)ccc3CC[C@@H]2O)[nH]c(C)c1C(C)=O | – | 76% | 94.7% | 87.4% | 77.6% | 71.5% | 67.6% | 85.2% | 68.8% | 76.8%
18 | CN(C)c1ccc2cc(-c3ccc(Cl)c(Cl)c3)c(N)nc2c1 | – | 26.3% | 40.9% | 27.9% | 52.3% | 39.5% | 40.9% | 58% | 31% | 33.2%
19 | CCCCCCCC/C=C/CCCCCCCC1=NCC[N+]1(CCO)CCO | – | 76.4% | 76% | 41.2% | 82.2% | 52.5% | 73.4% | 31.4% | 41.7% | 65.4%
20 | CN1CCN(C(=O)[C@@]2(C)CC[C@]3(C)CC[C@]4(C)C(=CC[C@@H]5[C@@]6(C)C/C(=C/c7ccncc7)C(=O)C(C)(C)[C@@H]6CC[C@]54C)[C@@H]3C2)CC1 | – | 62.7% | 46.2% | 75.5% | 67.4% | 46.3% | 79.9% | 6.69% (active) | 2.16% (active) | 44.3%
21 | O=C1C2=C(CCN(Cc3ccccc3)C2)N2CCN=C2N1Cc1ccc(C(F)(F)F)cc1 | – | 20.6% | 23.1% | 37.7% | 31.3% | 28.6% | -0.0454% (active) | 52.6% | 59.8% | 25.4%
22 | COc1cc2oc3cc(C)oc(=O)c3c2cc1OC | – | 102% | 92.8% | 96.7% | 94% | 86.4% | 86.3% | 112% | 95% | 82.7%
23 | CC(/C=N/NC(=O)c1cc(-c2ccco2)[nH]n1)=C\c1ccccc1 | – | 89.2% | 95% | 123% | 93.1% | 80.8% | 110% | 92.3% | 96.6% | 96.8%
24 | CCC(O)(C(c1ccccc1)c1ccccn1)C(c1ccccc1)c1ccccn1 (centres undefined) | – | 97.7% | 110% | 107% | 95.2% | 90.3% | 96.7% | 114% | 87% | 84.3%
25 | O=C1Nc2ccccc2SC1c1ccccc1Cl (centres undefined) | – | 95.2% | 108% | 88.7% | 115% | 71.9% | 96.3% | 83.9% | 86.4% | 103%
26 | CCNCCNc1cc(-c2ccc(Cl)cc2)c(C#N)c2nc3ccccc3n12 | – | 11.2% | 44.9% | -20.3% (active) | -60% (active) | 39.5% | 2.87% (active) | -21.3% (active) | -28.7% (active) | -95.2% (active)
27 | Clc1ccc(-c2nnc(-c3ccco3)o2)cc1 | – | 100% | 82.6% | 120% | 100% | 73.3% | 103% | 87.4% | 90.1% | 84.4%
28 | CCOc1ccc2nc(-c3cccc(OCC(=O)NC(C)C)c3)nc(Nc3ccc(-c4cn[nH]c4)cc3)c2c1 | – | 9.24% (active) | 18.6% | 47.4% | 7.49% (active) | 27.7% | 46.7% | 20.4% | 5.6% (active) | -13.3% (active)
29 | N#Cc1cccc(-c2nc3ccccn3c2NCCN2CCOCC2)c1 | – | 104% | 96% | 101% | 98.3% | 85.1% | 99.1% | 92.5% | 96.5% | 73.3%
30 | COC(=O)CNC(=O)C(=O)c1c(O)c(O)c(C(C)C)c2cc(C)c(-c3c(C)cc4c(C(C)C)c(O)c(O)c(C(=O)C(=O)NCC(=O)OC)c4c3O)c(O)c12 | – | 5.91% (active) | 32.9% | 22.6% | 3.33% (active) | 51.4% | 27.6% | 24.4% | 15.7% | 1.7% (active)
